Data from PubChem BioAssay (Tox21).
Where “and” joins values, the source holds several entries; their conditions need not be identical. Equal values may be shown once. Results filed as inconclusive are left out. Entries that show only a call come without a potency. Some compounds were tested as several samples or in several runs, with calls that do not always agree. Calls of active or inactive are those of the source. Calls follow the shape of the dose curve; as a rule, active = well fitted inhibition curve with a large enough effect in the repeat runs; inconclusive = weak or mixed curves; inactive = flat fitted curve, though single readings scatter.

assay: qHTS assay to identify small molecule HDAC inhibitors (AID 1259364); conditions: HCT-116 HDAC-Glo I/II luminescence, 2 h; series mostly up to 92.4 µM; also: nearly all actives have a fitted effect of over 45% in size
Source text: U.S. Tox21 Program National Center for Advancing Translational Sciences [NCATS] NIH Chemical Genomics Center [NCGC] U.S. Environmental Protection Agency [EPA] National Institutes of Environmental Health Sciences [NIEHS] National Toxicology Program [NTP] U.S. Food and Drug Administration [FDA] Tox21 Assay Overview: Histone deacetylases (HDACs) are a group of epigenetic enzymes that regulate gene expression by histone deacetylation. HDACs are capable of introducing epigenetic modifications and such aberrations contribute to the onset and progression of several human diseases, thus making HDACs a popular therapeutic target. For identifying endogenous class I/II HDAC inhibitors a homogenous, luminogenic HDAC I/II cell based assay was used to measure the relative activity of class I and II HDACs from cells. Wild type HCT-116 cells were used to screen Tox21 libraries for identifying class I/II HDAC inhibitors.
Tox21 Assay Protocol Summary: HCT-116 cells were dispensed at 1,500 per well in 5uL of culture medium into white solid bottom 1536-well plates (Greiner Bio-One, Monroe, NC) using a Multidrop Combi (Thermo Scientific, Waltham, MA) dispenser. The assay plates were incubated at 37 C and 5% CO2 for an overnight, and then 23nL of compounds dissolved in DMSO and positive control were transferred using a Pintool station (Wako, San Diego, CA). The assay plates were incubated at 37C and 5% CO2 for 2hr. After compound treatment, 4uL of HDAC-Glo reagent (Promega Corporation, Madison, WI) was added to each well of the assay plates using Flying Reagent Dispenser (FRD, Aurora Discovery, San Diego, CA) and incubated the assay plates at room temperature for 30min. The luminescence signal was quantified using a ViewLux plate reader (Perkin Elmer, Shelton, CT).
Potency is read from the fitted curve at half-maximal effect.

Structure (SMILES)	Potency
O=[N+]([O-])c1ccc(Cl)c(Cl)c1	inactive
C=CC(=O)OCCCCCC(C)C	inactive
O=C(O)CCCc1ccc(N(CCCl)CCCl)cc1	inactive
C=CC(=O)OCC(CC)CCCC (stereo not given)	inactive
CN1C(=O)CCS(=O)(=O)C1c1ccc(Cl)cc1 (stereo not given)	inactive
CN(C)C(=O)Nc1cccc(C(F)(F)F)c1	inactive
CN(C)C(=O)C(c1ccccc1)c1ccccc1	inactive
OCc1ccco1	inactive
Cc1cc(O)ccc1Cl	inactive
FC(F)(F)c1ccc(Cl)cc1	inactive
CN(C)C(=O)Cl	inactive
CNCC(O)c1ccc(O)cc1 (stereo not given)	inactive
Nc1ncc([N+](=O)[O-])s1	inactive
C[C@H]1C(=O)O[C@@H]2CCN3CC=C(COC(=O)[C@](C)(O)[C@]1(C)O)[C@H]23	inactive
CCCCC(CC)C(=O)Cl (stereo not given)	inactive
Cc1cccc(N)c1C	inactive
N#CN=C(N)N	inactive
CC(C)CCCCCCOC(=O)c1ccccc1C(=O)OCCCCCCC(C)C	inactive
C=C(C)C(=O)OCC(CC)CCCC (stereo not given)	inactive
CCOP(=S)(OCC)Oc1cc(C)nc(C(C)C)n1	inactive

Structure (SMILES)	Potency
COS(=O)(=O)OC	inactive
CCSC(=O)N1CCCCCC1	inactive
Nc1ccc(N)cc1	inactive
C=CCN=C=S	inactive
N#Cc1cccc(C#N)c1	inactive
O=C(O)C(Br)Br	inactive
Clc1cnc(Oc2ccc(Oc3ncc(Cl)cc3Cl)cc2)c(Cl)c1	inactive
CN(C)NC(=O)CCC(=O)O	inactive
O=C(O)COc1ccccc1	inactive
Nc1nc(N)nc(NC2CC2)n1	inactive
CNc1cnn(-c2cccc(C(F)(F)F)c2)c(=O)c1Cl	inactive and 30.6 µM (active)
O=C/C=C/c1ccccc1	inactive
Cc1cccc(C)c1N	inactive
OCCCCO	inactive
CC(=O)/C=C/c1ccccc1	inactive
CC[N+](=O)[O-]	inactive
CCOP(=S)(OCC)Oc1ccc([N+](=O)[O-])cc1	inactive
O=P1(NCCCl)OCCCN1CCCl (stereo not given)	inactive
O=[N+]([O-])c1cc([As](=O)(O)O)ccc1O	inactive
ClCCOCCCl	inactive
